From PubChem BioAssay
IP6K1 inh: blocks human inositol hexakisphosphate kinase 1. Q92551. IP6K1 kinase, ADP-Glo luminescence, 2 h; hits give low values. activity change, % (series mostly up to about 58 µM). 0.81% of 140,000 active; in the data active = activity change below about -25%; note: % is set by controls: 0 for no effect and ±100 for the full control effect
Target sequence (Q92551 whole entry, looked up): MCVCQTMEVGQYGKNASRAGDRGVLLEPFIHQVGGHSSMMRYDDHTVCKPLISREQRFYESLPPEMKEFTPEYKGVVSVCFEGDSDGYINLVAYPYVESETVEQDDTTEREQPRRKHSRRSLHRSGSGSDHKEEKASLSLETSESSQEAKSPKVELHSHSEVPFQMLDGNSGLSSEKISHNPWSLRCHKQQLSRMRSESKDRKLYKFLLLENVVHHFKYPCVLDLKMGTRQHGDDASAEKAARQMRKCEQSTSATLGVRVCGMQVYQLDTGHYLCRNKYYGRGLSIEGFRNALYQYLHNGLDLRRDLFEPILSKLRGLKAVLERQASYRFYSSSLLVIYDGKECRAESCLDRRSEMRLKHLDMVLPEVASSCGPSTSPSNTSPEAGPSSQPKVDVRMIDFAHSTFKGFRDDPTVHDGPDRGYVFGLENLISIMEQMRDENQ
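ADP-Glo luminescence measures ADP made by human IP6K1 during a 2 h RT reaction with ATP/IP6 (mix at 1.3 mM/130 uM); top library doses 57.5 and 19.1 uM final.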
SNCA expr inhib: reduces expression of the alpha-synuclein gene | Potency, µM (highest dose often 57.2 µM), without a hit: top-dose activity change, negative = inhibition, usual class: inhibitors | 0.17% of 140,000 active | AID 1671194 | HEK-293 SNCA-luciferase knock-in, luminescence, 24 h;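 note: potency is the fitted concentration of half-maximal effect; plate controls were DMSO cells for no effect and cell-free wells for full effect; nearly all actives have a fitted effect of over 45% in size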
SNCA viab count: cell viability loss counter-screen; Potency, µM (series often up to 57.1 µM), for inactives: at the top dose activity change, negative = cytotoxicity, actives largely listed as cytotoxic; HEK-293-SNCA-luc viability, GF-AFC fluorescence, 24 h; 0.12% of 150,000 active;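 note: potency is the fitted concentration of half-maximal effect; 0% = DMSO-treated cells and -100% = medium-only wells without cells; nearly all actives have a fitted effect of over 30% in size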
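HEK-293-SNCA-luc cells (1500/well) plated 24 h, then exposed 24 h to a dilution series; GF-AFC added 30 min at 37C, fluorescence 405/540 nm; normalised to medium-only and DMSO wells, Hill fit.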
KDM5B inhibitor: inhibitors of human KDM5B histone demethylase; KDM5B demethylase, FDH-coupled NADH fluorescence (FDH is formaldehyde dehydrogenase); Potency, µM (highest dose often 57.7 µM), usual class: inhibitors; 2.6% of 220,000 active; AID 1347165; note: potency is the fitted concentration of half-maximal effect; 0% is about no effect; nearly all actives have a fitted effect of over 70% in size
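Measured: NADH fluorescence change, 30 min, RT. System: KDM5BΔAP 200 nM final, H3K4me3 peptide, α-KG, Fe(II), ascorbate, NAD⁺ plus FDH, pH 7.5 HEPES. Compounds: titrated, 10 min pre-incubation with enzyme.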
The depositor's hits bear a star; i = inactive; ? = inconclusive; · = not tested or not shown; [ ] = dose if it differs, or a comment. In the library only some 3% were active in any assay of this set; here they are far more common. Unless noted, calls come from the whole dose curve; as a rule, active = well fitted curve in the direction sought with a large enough effect; inconclusive = small, poorly fitted or top-dose-only effect, or another doubt; inactive = no such curve, though single readings can be large; an effect the other way counts as inactive or inconclusive.

SMILES	IP6K1 inh	SNCA expr inhib	SNCA viab count	KDM5B inhibitor
CN(C)C[C@@H]1CN(c2ccccn2)C[C@H]1NC(=O)Cc1ccsc1	1	27%	-5%	28µM*
O=C(C1CCN(Cc2ccccc2-c2cccnc2)CC1)N1CCC(c2ccccc2)CC1	11	-22%	6%	·
CCc1ccc(C(=O)COC(=O)CCc2ccccc2)cc1	·	·	·	i
O=C(O)CCn1ncc2cc(OCC3CCN(c4ncccn4)CC3)ccc21	-5	2%[87.6 µM]	3%[87.6 µM]	?
O=C1CC(c2ccccc2)N(C(=O)CNC(=O)c2ccc3cc[nH]c3c2)CCCCCN1 (stereo not drawn)	-7	22%	-7%	25µM*
Cc1ncsc1C(=O)N1CCC2(CC1)OC(=O)N(Cc1ccccc1F)C2(C)c1ccccc1 (stereo not drawn)	-11	10%	-1%	i
COCCNC(=O)c1ccc2c(c1)N(C)C(CC(=O)NCC(C)(C)C)CO2 (stereo not drawn)	6	-20%	10%	28µM*
CN1CCN(c2cc(=O)c3ccnc(-c4ccc(F)cc4)c3o2)CC1	-15	4%[87.6 µM]	-8%[87.6 µM]	28µM*
COc1ccc(-c2coc3cc(O)cc(O)c3c2=O)cc1	·	?	-11%	·
O=C(NCC(F)(F)F)c1cc(C2CC2)nc2onc(C3CCNC3)c12 (stereo not drawn)	1	?	7%	89µM*
CC(Nc1ccc(-c2nc(CCCc3ccccc3)no2)cn1)c1cnn(C)c1 (stereo not drawn)	15	142%	-4%	28µM*
Cc1nc(NCCN2CCCC(C(N)=O)C2)c2cccnc2n1 (stereo not drawn)	4	-2%	-16%	25µM*
CCNC(=O)N1CCc2c(sc3ncnc(NCC)c23)C1	4	-17%	-2%	32µM*
COc1ccc(-c2nnc([C@H]3CCN(Cc4ncc[nH]4)C3)o2)cc1	14	6%[87.6 µM]	-7%[87.6 µM]	35µM*
CNC(=O)c1ccc2c(c1)C1(CCN(CC3CC3)C1)CN2Cc1ccccc1 (stereo not drawn)	-3	14%[87.6 µM]	3%[87.6 µM]	35µM*
CC(C)NC(=O)C1CCc2nnc(CNC(=O)c3ccccc3)n21 (stereo not drawn)	12	9%	-1%	i
Fc1ccc(CNCc2ccc(-c3ccccc3)o2)cc1	·	·	·	i
CCN(CC)C(=O)[C@@H]1C[C@H](N)CN1C(=O)c1cc2ccccc2n(C)c1=O	1	4%	11%	32µM*
COCCOc1ncccc1-c1noc([C@@H]2CCCN2Cc2ccc(S(C)(=O)=O)cc2)n1	6	42%	2%	i
O=C(c1cccc2[nH]ccc12)N1C[C@@H](CO)[C@H](c2nc(C3CC3)no2)C1	-5	18%	1%	22µM*
CCOC(=O)[C@@H]1CN(C(=O)OCC)[C@H]2c3ccc(OC)cc3O[C@@H]12	1	·	·	·
Cc1ccccc1-c1noc(-c2ccc(Br)cc2)n1	·	·	·	i
O=C(Cc1ccc(F)cc1)NCc1nnc2ccc(-c3ccc(Cl)cc3)nn12	14	-9%	-7%	?
c1csc(-c2nc(N3CCOCC3)c3ccccc3n2)c1	·	·	·	i
CC(Oc1ccc(Cl)cc1Cl)C(=O)NCCc1cccs1 (stereo not drawn)	·	·	·	i
SMILES	IP6K1 inh	SNCA expr inhib	SNCA viab count	KDM5B inhibitor
O=C1c2cnc(-c3ccc(Oc4ccccc4)cc3)nc2OCCN1CC1CC1	2	?	?	35µM*
COc1ccc(N2CC(c3noc(-c4ccc(Cl)cc4)n3)CC2=O)cc1 (stereo not drawn)	12	-5%	-1%	i
COc1ccc(-c2nc3c(c(=O)[nH]2)CCN(C(=O)Cc2ccsc2)C3)cc1	6	14%	?	?
O=[S+]([O-])(NC1CCN(c2nc3ncccc3o2)CC1)c1cccs1	-2	-8%	5%	22µM*
Cc1ccc([N+](=O)[O-])cc1C#Cc1ccccc1	·	·	·	i
Cc1ccc(-c2cc3c(=O)n(CCNC(=O)c4ccccc4F)ccn3n2)cc1C	-15	92%	5%	20µM*
CC(=O)Nc1ccc(Nc2ncnc3c2cnn3C)cc1	-3	241%	8%	i
CCCCOc1ccccc1C1CC(=O)Nc2cc(OC)c(OC)cc21 (stereo not drawn)	-3	-2%	-16%	i
COC(=O)CNC(=O)c1cc(Br)cn2ccnc12	-8	4%[87.6 µM]	4%[87.6 µM]	32µM*
CC(=O)Nc1cccc(C(=O)NCc2nnc3ccc(-c4ccccc4)nn23)c1	0	-1%	-2%	32µM*
O[C@H]1[C@H](NCc2cccc(C(F)(F)F)c2)[C@@H](c2ccc(N3CCOCC3)nc2)C[C@H]1O	-7	0%	-12%	32µM*
CCOC(=O)C1(Cc2ccc(F)cc2)CCCN(C(=O)c2cc3nc(C)cc(C)n3n2)C1 (stereo not drawn)	6	72%	-4%	32µM*
Cc1cc(C)n2nc(C(=O)N3CCN4C(=O)CN(C)C(=O)C4C3)cc2n1 (stereo not drawn)	-17	-2%	10%	28µM*
O=c1c(-c2ccc(Cl)cc2)coc2cc(OCCN3CCN(CCO)CC3)ccc12	·	·	·	i
COc1nccnc1NC1CCN(C(=O)c2ccc3nc[nH]c3c2)CC1	-5	6%	4%	28µM*
O=C(N/N=C/c1ccsc1)c1ccncc1	·	·	·	i
Cc1cc(C)c(OCC(=O)Nc2ccccc2N2CCCC2=O)c(C)c1	·	·	·	i
CN1CCN(c2ccc3ncc(Nc4ccc(OC(F)(F)F)cc4)n3n2)CC1	-12	-29%[87.6 µM]	-2%[87.6 µM]	32µM*
COc1ccc2cc(C(=O)N3CCC(Cc4ccc(C(=O)NC5CC5)cc4)CC3)[nH]c2c1	1	-7%	-2%	35µM*
CC(C)(C)CNc1ccc(C(=O)N2CCC(CN3CCCC3=O)CC2)cn1	41	-28%	9%	14µM*
COc1ccc(C(=O)N2CCCN(c3cc(-c4ccccc4)[nH]n3)CC2)cc1F	5	?	-19%	i
Cc1c(NC(=O)c2ccc([N+](=O)[O-])o2)cccc1-c1nc2ccccc2o1	·	·	·	i
O=C1c2cc(N3CCOCC3)nc(-c3cccc(F)c3)c2CN1Cc1ccccc1	11	-26%[87.6 µM]	6%[87.6 µM]	32µM*
Cc1ccccc1-n1nc(-c2c(C)nc3scc(CC(=O)NCC(C)C)n3c2=O)cc1C	0	-12%	3%	28µM*
Cc1nc2c(OCC(=O)OC(C)(C)C)cccn2c(=O)c1-c1cc(C)n(-c2ccc(Cl)cc2)n1	-8	-2%	-3%	28µM*
Cc1noc(C)c1-c1cc2c(cc(C)n2CCN(C)C)c(-c2ccnn2C)n1	-16	?	-17%[87.6 µM]	35µM*
Cc1noc(C)c1-c1cc2c(c(-c3cnn(C)c3)c1)C(=O)N(C)C2	12	58%[87.6 µM]	-6%[87.6 µM]	40µM*
COC[C@@H]1CN(c2cnccn2)C[C@H]1C(=O)NCCCn1cccn1	14	-1%	4%	20µM*
COc1ccc(-c2noc([C@@H]3C[C@@H](O)CN3Cc3ccc(S(C)(=O)=O)cc3)n2)cc1	-4	142%[87.6 µM]	-9%[87.6 µM]	?
CC(C)(C)C(O)CN1CCC(=O)N(Cc2ccccc2)Cc2sccc21 (stereo not drawn)	-6	·	·	·
